A selection: hits, their analogues and other compounds. The true share with any hit is near 6.5%.
FMDV antiviral – antivirals against foot and mouth disease virus | AID 1159524 | 410,000 compounds, 1.2% hits | Potency, µM (series often up to 57.9 µM), for inactives: at the highest dose activity change, negative = inhibition, actives largely listed as inhibitors | FMDV antiviral cell-based qHTS; calls by dose curve; tested in HEK293T cells; note: read-out not given here; potency is the fitted concentration of half-maximal effect; nearly all actives have a fitted effect of over 45% in size
VACV Venus inh – vaccinia inhibition (Venus reporter). 330,000 compounds, 0.46% hits. AID 720580. Vaccinia virus Venus reporter expression, fluorescence. Potency, µM (top dose mostly 36.5 µM), for the others: at the highest dose activity change, negative = inhibition, actives largely listed as inhibitors; calls by dose curve; tested in A549 cells; note: potency is the fitted concentration of half-maximal effect; nearly all actives have a fitted effect of over 30% in size
VACV mCherry inh – vaccinia inhibition (mCherry reporter) | AID 720579 | Potency, µM (highest dose often 36.5 µM), inactives show top-dose activity change, negative = inhibition, most hits filed as inhibitors | Vaccinia virus mCherry reporter infection, fluorescence | 310,000 compounds, 0.63% hits; calls by dose curve; tested in A549 cells; note: potency is the fitted concentration of half-maximal effect; nearly all actives have a fitted effect of over 35% in size
MARV entry inh – blocks Marburg virus binding to or entry into cells; Marburg virus pseudotyped entry inhibition, cell reporter; 300,000 compounds, 1.8% hits; Potency, µM (series often up to 37.8 µM), for the others: top-dose activity change, negative = inhibition, hits mostly inhibitors; calls by dose curve; tested in HEK293 cells; note: potency is the fitted concentration of half-maximal effect
LASV entry inh – blocks Lassa virus binding to or entry into cells | Potency, µM (top dose mostly 37.9 µM), for the others: at the highest dose activity change, negative = inhibition, actives largely listed as inhibitors | Lassa virus pseudotype entry inhibition, cell reporter | 300,000 compounds, 1.2% hits; calls by dose curve; tested in HEK293 cells; note: potency is the fitted concentration of half-maximal effect; nearly all actives have a fitted effect of over 50% in size
HCMV inh – inhibitors of human cytomegalovirus; 410,000 compounds, 4.5% hits; activity change, negative = inhibition, % at 57.5 µM; HFF cells, HCMV-luciferase reporter, 72 h; active compounds read low; AID 1259415; in the data active = activity change below about -60%; inconclusive = no clear call, values can overlap the other calls; inactive = above about -39%
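Two-dose cell screen: HFF monolayers treated with compounds and infected with luciferase-expressing HCMV at 1 PFU/cell, 72 h at 37C, then lysed for luciferase measurement.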
An asterisk follows results filed as active; i = inactive; ? = inconclusive; . = not tested or not shown; ! = not active in a repeat; [ ] = remark or other dose. % is set by controls: 0 for no effect and ±100 for the full control effect.

SMILES	FMDV antiviral	VACV Venus inh	VACV mCherry inh	MARV entry inh	LASV entry inh	HCMV inh
Cc1cc(C)nc(NC(=O)c2ccc(C)o2)n1	-28.8%	.	.	.	.	-98.2*
CCCNC1=C(C)C(=O)C2=C(C1=O)C(COC(N)=O)[C@]1(OC)C3NC3CN21 (some centres undefined)	-3.4%	?	?	6.31µM*	?	-69.2*
COc1ccc(NS(=O)(=O)c2cccc(NC(=O)C3=NN(c4ccccc4)C(=O)CC3)c2)cc1	?	.	.	.	.	-4.3
Cc1cc(Cl)ccc1OCC(=O)Nc1ccccc1N1CCOCC1	28.2µM*	-27.3%	-24.0%	?	8.91µM*	?
CC(NC(=O)c1ccccc1Cl)NC(=O)c1ccccc1Cl	-12.6%	.	.	.	.	59.0
CCN(CC(=O)Nc1c(F)cccc1F)C(=O)c1cc(S(=O)(=O)N(CC)CC)ccc1N1CCCCC1	30.8%	-12.7%	-10.6%	-11.1%[46.1 µM]	?	-35.8
Cc1cccc(C(=O)NC(=S)NNC(=O)COc2c(C)cccc2C)c1	-21.1%	?	-22.6%	?	1.5%	-4.0
O=C(CN1CCN(c2cccc(C(F)(F)F)c2)CC1)N(C1CCCC1)C1CCS(=O)(=O)C1 (centres undefined)	-14.4%	-8.3%	-20.2%	-7.7%	-18.5%	-1.3
CC/C(=N/N=C(/CC)c1ccc(O)cc1)c1ccc(O)cc1	19.6%	.	.	.	.	-99.3*
Fc1cccc(Nc2nc(-c3ccncc3)nc3ccccc23)c1	25.1µM*	.	.	?	-10.2%	73.4
CC1(C)Cc2c(C#N)c(SCC(=O)c3ccccc3)nc(N3CCOCC3)c2CS1	-11.9%	-18.2%	-32.3%	-28.8%	17.8µM*	18.3
O=C(COC(=O)c1c2c(nc3ccccc13)/C(=C/c1ccco1)CC2)NC1CCCC1	12.0%	-7.6%	?	?	12.6µM*	-12.1
COc1ccc2oc(=N)c(C(=O)Nc3ccc(F)cc3)cc2c1	21.5%	-1.4%	?	?	5.1%[46.1 µM]	-61.7*
OCCCn1c(C(CO)Nc2nc(-c3ccc(Cl)cc3)cs2)nc2ccccc21 (centres undefined)	-12.9%	?	-12.0%	.	.	54.0
Cc1cc(C(=O)NCCN2Cc3ccccc3OC(c3ccccc3F)C2)no1 (centres undefined)	-5.7%	9.9%	-1.3%	.	.	.
CC(=O)c1c(C)[nH]c(C(=O)Nc2nc(C)cs2)c1C	-86.7%	-1.0%	-5.5%	1.78µM*	2.24µM*	-37.9
CN(C)c1c2ccccc2nc2c(F)c(F)c(F)c(F)c12	28.2µM*	.	.	.	.	.
CC1CCc2sc(C(=O)OCC(=O)NCc3ccccc3)cc2C1 (centres undefined)	-15.3%	-27.3%	-12.2%	-22.2%	10µM*	-20.3
NC(=O)Nc1cccc2ccccc12	-8.6%	3.8%	-9.9%	10.5%	11.3%	-13.9
C[C@H]1[C@@H](NS(=O)(=O)c2ccc(C(F)(F)F)cc2)CC[C@@]23CCCN2C(=O)CCC[C@@H]13	.	.	.	.	.	-25.1
CC(=O)c1c(C)n(-c2cccc(Cl)c2)c2ccc(O)cc12	-14.1%	?	?	?	-9.5%[46.1 µM]	-68.2*
CN(C)S(=O)(=O)c1cccc(-c2cn3cc(Cl)ccc3n2)c1	16.4%	.	.	?	7.2%	.
CCOc1ccc(NC(=O)C(C)Sc2nnc3cc(C)c4ccccc4n23)cc1 (centres undefined)	-5.1%	-16.1%	-17.6%	3.5%[46.1 µM]	14.4%[46.1 µM]	?
O=C(C1CCC(CNc2nc(=S)[nH]c3ccccc23)CC1)N1CCN(c2ccccn2)CC1 (centres undefined)	?	-14.7%	-14.9%	-26.3%	-21.4%[14.3 µM]	-107.4*
C[n+]1ccnc2cc(Cl)ccc21	.	2.24µM*	11.2µM*	.	.	.
SMILES	FMDV antiviral	VACV Venus inh	VACV mCherry inh	MARV entry inh	LASV entry inh	HCMV inh
O=C(CCl)N=c1sccn1Cc1ccccc1Cl	?	-16.7%	i	?	?	-91.1*
CCCCN1CC(COCc2ccccc2)Oc2cccc(Oc3ccc(SC)c(C)c3)c2S1(=O)=O (centres undefined)	.	.	.	.	.	-80.0*
Nc1ccc(O)cc1C(=O)OCC(=O)C12CC3CC(CC(C3)C1)C2	-21.6%	0.6%	.	27.6%	11.4%	3.5
Cc1ccc2nc(N/N=C/c3ccco3)cc(C)c2c1	34.5%	.	.	.	.	78.3
CCOC(=O)c1sc(N(Cc2ccccc2)C(=O)COC(=O)c2ccccc2O)nc1C	21.1%	-11.9%	i	?	-24.3%	12.2
CCCCN=C1NN=C(c2ccc(C)c(C)c2)CS1	37.9%	-8.5%	-11.7%	?	-25.7%	63.7
CNC(=O)/C(=C\c1ccc2c(c1)OCO2)NC(=O)c1ccc(Br)cc1	-6.3%	-6.2%	i	-18.3%	9.0%	-60.5*
C[n+]1ccnc2ccccc21	.	2.24µM*	7.94µM*	.	.	.
CC(C)c1ccc(/C=N/NC(=O)C(=O)NCCCN2CCOCC2)cc1	-18.5%	-18.8%	i	-5.8%	-0.8%	-61.6*
O=C(c1cccc(S(=O)(=O)N2CCc3ccccc3C2)c1)N1CCN(c2ccccc2)CC1	?	-28.4%	-9.1%	?	16.4µM*	1.7
O=C(O)c1cccc(Nc2nc(-c3ccc([N+](=O)[O-])cc3)nc3ccccc23)c1	-7.9%	.	.	.	.	-70.8*
COc1cc(C(=O)Nc2nc3nc(-c4ccccc4)cc(=O)n3[nH]2)cc(OC)c1OC	-5.5%	-9.2%	4.0%	-6.7%[46.1 µM]	-3.6%[46.1 µM]	0.0
COc1cc(=O)n2c(c1C(=O)N(C)Cc1nonc1C)CCN(Cc1ccc(F)cc1)CC2	-8.8%	-8.4%	-13.8%	.	.	.
Cc1cc(C)c(C#N)c(SCc2ccccc2)n1	-13.1%	-9.7%	.	3.6%	0.4%	-3.3
COc1ccc(C(=O)Nc2ccc(Cl)c(S(=O)(=O)Nc3ccccc3OC)c2)cc1	-8.8%	?	?	2.82µM*	?	-92.5*
O=C(NCC1CCCO1)c1cc2ccccc2cc1O (centres undefined)	66.7%	-14.5%	-18.4%	-7.0%	?	36.0
Cc1csc(SCC(=O)Nc2ccccc2C)n1	9.7%	-6.8%	-10.6%	?	-0.1%	-15.7
CCc1ccc(C(C)NC(=S)NCc2ccc(F)cc2)cc1 (centres undefined)	6.8%	-16.6%	?	?	?	29.2
CCOC(=O)C1(Cc2cccc(OC)c2)CCN(CCO)CC1	-16.2%	-0.7%	-5.4%	0.0%[46.1 µM]	9.3%	42.9
O=C(Nc1ccc2nc3n(c(=O)c2c1)CCCCC3)c1ccccc1[N+](=O)[O-]	7.9%	-1.1%[7.34 µM]	-5.0%[7.34 µM]	.	.	-31.8
O=C(c1cccs1)N1C[C@@H](n2cc(C3CC3)nn2)[C@@H](O)C[C@@H]1c1ccc(Cl)cc1	.	.	.	.	7.6%[46.1 µM]	.
O=C(NC1CCCCC1)C(c1cccnc1)N(C(=O)CCl)c1ccc(F)cc1 (centres undefined)	?	?	7.94µM*	?	?	-99.1*
CCCN(CCC)C(=O)CSc1nc2n[nH]c(C)c2c(=N)n1-c1ccc(OC)cc1	22.4µM*	?	.	?	?	27.6
COc1ccccc1N1CCN(C(=O)C2CCCN(S(=O)(=O)c3ccc4c(c3)oc(=O)n4C)C2)CC1 (centres undefined)	25.1µM*	-13.9%	-10.2%	?	?	-60.0*!
C[C@@H]1CC(=O)N(C)[C@H](c2ccccc2)[C@H]1S(=O)(=O)c1ccccc1	.	.	.	.	.	-8.4
CCc1ccc2oc(-c3cc(N)ccc3O)nc2c1	25.1µM*	-11.5%	.	?	?	145.9
O=C(O[C@H]1CC[C@@]23CCCN2C(=O)CCC[C@H]3[C@H]1Cc1ccccc1)N1CCCC1	.	.	.	.	.	-16.3
